Nine molecules from PubChem BioAssay (EPA / NIEHS) can be followed below.

Each structure is given as a SMILES string. Records with an inconclusive call do not appear. Activity calls are given as the source filed them. Rule for the calls, unless noted: active = hit-call score of the fitted dose curve at least 0.9, where 1 is the maximum; inconclusive = response in the unintended direction; inactive = score below 0.9.

Read-out in test [1]: UDP glucuronosyltransferase (UGT1A6), UGT1A6 (gene 54578)
The test can be described thus: LTEA_HepaRG_UGT1A6: Life Technologies and Expression Analysis (LTEA) Assay for UDP glucuronosyltransferase (UGT1A6) using HepaRG (AID 2283539; active = hit-call score of the fitted dose curve at least 0.9, where 1 is the maximum; inactive = score below 0.9). The settings on record: mRNA level, 48 h; actives raise or lower the signal. In short, it runs like this:
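Measures mRNA change in HepaRG hepatic cells exposed 48 h to chemicals (eight-point, maximum 100 uM, 0.5% DMSO vehicle) in serum-free induction medium. Expression normalized to endogenous controls; DMSO served as negative control and baseline.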

Read-out in test [2]: X-box binding protein 1 (XBP1), XBP1 (gene 7494)
The experiment in a line: LTEA_HepaRG_XBP1: Life Technologies and Expression Analysis (LTEA) Assay for X-box binding protein 1 (XBP1) using HepaRG (AID 2283540; active = hit-call score of the fitted dose curve at least 0.9, where 1 is the maximum; inactive = score below 0.9). The settings on record: mRNA level, 48 h; actives raise or lower the signal. Put shortly:
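Eight concentrations (half-log, highest 100 uM, 0.5% DMSO) tested in duplicate on HepaRG cells over 48 h in serum-free induction medium; qRT-PCR of XBP1 normalised to ACTB, GAPDH, POLR2A.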

The nature of test [3]: LTEA_HepaRG_LDH_cytotoxicity: Cytotoxicity Assessment in the Life Technologies and Expression Analysis (LTEA) Assay (AID 2283563).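 For AC50: LDH activity released into spent culture medium as a marker of cell death.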 In short, it runs like this:
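Spent-medium LDH after 48 h chemical exposure of HepaRG cells in serum-free induction medium; eight concentrations, half-log dilutions from 100 uM, duplicate wells, fitted upward relative to 0.5% DMSO.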

A short description of test [4]: TOX21_p53_BLA_p2_viability: Viability Assessment in the Tox21 HCT-116 p53 Agonism Beta-lactamase Assay, Phase 2 (AID 2283591).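 Note: compound exposure lasted 16 h at 37 °C; actives lower the ATP signal meaning cytotoxicity.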 In short, it runs like this:
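HCT116 p53-bla cells, 4000/well, dosed after 5 h plating (217-fold dilution of DMSO stocks) and incubated 16 h at 37C. Viability taken as cellular ATP by CellTiter-Glo luminescence after 30 min RT; signal loss marks cytotoxicity.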

Test [5] has as its target Cellular tumor antigen p53 (Homo sapiens) (UniProt P04637). The test can be described thus: TOX21_p53_BLA_p2_ratio: Tox21 HCT-116 p53 Agonism Beta-lactamase Assay, Ratio, Phase 2 (AID 2283592). Put shortly:
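Human colon HCT116 cells with an inducible p53 beta-lactamase reporter are exposed to test chemicals for 16 h at 37C. Reporter induction is read as the 460/530 nm emission ratio after CCF4-AM loading, normalized to DMSO.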

Test [6] in a line: TOX21_p53_BLA_p3_viability: Viability Assessment in the Tox21 HCT-116 p53 Agonism Beta-lactamase Assay, Phase 3 (AID 2283593).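 Note: cells exposed to compound for 16 h before reading.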 In short, it runs like this: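 HCT116 cells, 4000/well, dosed 5 h after plating by pin transfer (217-fold dilution from DMSO stock) and incubated 16 h at 37C, 5% CO2. Viability read as ATP luminescence with CellTiter-Glo after 30 min at room temperature.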

Test [7] deals with Cellular tumor antigen p53 (Homo sapiens) (UniProt P04637). The test can be described thus: TOX21_p53_BLA_p3_ratio: Tox21 HCT-116 p53 Agonism Beta-lactamase Assay, Ratio, Phase 3 (AID 2283596). Put shortly:
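HCT116 p53-bla cells (4000/well) given compound in DMSO (217-fold dilution) after 5 h, incubated 16 h at 37C. CCF4-AM substrate 2 h at room temperature; 460/530 nm emission ratio, gain fitted against DMSO.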

The nature of test [8]: TOX21_p53_BLA_p4_viability: Viability Assessment in the Tox21 HCT-116 p53 Agonism Beta-lactamase Assay, Phase 4 (AID 2283597).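 Note: hits lower the luminescence signal meaning cytotoxicity.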 Put shortly:
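Luminescent ATP readout (CellTiter-Glo, 30 min, room temperature) in the same wells as the p53 bla ratio. HCT116 cells were treated for 16 h at 37C with DMSO-dissolved compounds.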

In test [9] the target is Cellular tumor antigen p53 (Homo sapiens) (UniProt P04637). The test can be described thus: TOX21_p53_BLA_p5_ratio: Tox21 HCT-116 p53 Agonism Beta-lactamase Assay, Ratio, Phase 5 (AID 2283599). In short, it runs like this: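 HCT-116 p53-bla cells (4000/well) plated 5 h, dosed with compound (217-fold DMSO dilution) for 16 h at 37 C; CCF4-AM substrate 2 h at room temperature. Activity is the 460/530 nm emission ratio (405 nm excitation), fitted in gain-of-signal direction versus DMSO.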

Test [10] in a line: TOX21_p53_BLA_p5_viability: Viability Assessment in the Tox21 HCT-116 p53 Agonism Beta-lactamase Assay, Phase 5 (AID 2283600). Put shortly: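 Seeded cells (4000/well) settle 5 h before compound addition. Plates then incubate 16 h at 37C, receive FRET substrate for 2 h, and finally CellTiter-Glo, with luminescence measured after a 30 min room-temperature incubation.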
The target of test [11] is Cellular tumor antigen p53 (Homo sapiens) (UniProt P04637). The experiment in a line: TOX21_p53_BLA_p4_ratio: Tox21 HCT-116 p53 Agonism Beta-lactamase Assay, Ratio, Phase 4 (AID 2283601). In short, it runs like this: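 HCT-116 p53 beta-lactamase reporter cells (4000/well) preincubated 5 h, then compound (217-fold dilution of DMSO stock) for 16 h at 37C. CCF4-AM substrate added 2 h at room temperature; 460/530 nm emission ratio fitted upward versus DMSO.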

Test [12] can be described thus: Tanguay_ZF_120hpf_MORT_legacy: (Legacy) Oregon State University Tanguay Lab 120 Hour Post-fertilization zebrafish Assay for Mortality (AID 2283633). Put shortly: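 Single dechorionated Tropical 5D embryos were held with test chemical (0.64% DMSO final) from 6 to 120 hpf at 28C under foil. Deaths at 24 or 120 hpf were recorded as binary calls, analysed for increase over DMSO controls.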

Test [13] in a line: Tanguay_ZF_120hpf_YSE_legacy: (Legacy) Oregon State University Tanguay Lab 120 Hour Post-fertilization zebrafish Assay for Yolk Sac Edema (AID 2283634). Put shortly:
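Single dechorionated embryos were held in sealed plates at 28C with test chemical (0.64% DMSO final) from 6 hpf until 120 hpf. Edema of the yolk sac was then recorded as a binary endpoint; non-mortality endpoints were skipped for dead embryos.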

A short description of test [14]: Tanguay_ZF_120hpf_AXIS_legacy: (Legacy) Oregon State University Tanguay Lab 120 Hour Post-fertilization zebrafish Assay for Body Axis Malformation (AID 2283635).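 For AC50: potency for an increased fraction of larvae scored with body axis malformation.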 Put shortly:
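Each dechorionated embryo was exposed alone from 6 hpf, with DMSO at 0.64% (vol/vol) and trimethyltin chloride 5 uM as positive control. Axis malformation was recorded at 120 hpf unless the embryo had died.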

Test [15] is described as follows: Tanguay_ZF_120hpf_EYE_legacy: (Legacy) Oregon State University Tanguay Lab 120 Hour Post-fertilization zebrafish Assay for Eye Malformation (AID 2283636).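 Note: binary presence or absence of eye malformation scored by brightfield in 120 hpf larvae.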 Put shortly:
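Dechorionated Tropical 5D zebrafish embryos, one per well from 6 hpf, static exposure to 120 hpf at 28C, 0.64% DMSO. Eye malformation scored present/absent by brightfield; dead embryos not scored.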

Test [16] in a line: Tanguay_ZF_120hpf_SNOU_legacy: (Legacy) Oregon State University Tanguay Lab 120 Hour Post-fertilization zebrafish Assay for Snout Malformation (AID 2283637). In short, it runs like this: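 Dechorionated tropical 5D wild-type zebrafish embryos exposed statically from 6 to 120 hpf at 28C, one per well, in 0.64% DMSO. Snout malformation scored as present/absent by brightfield at 120 hpf; dead embryos not scored.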

The nature of test [17]: Tanguay_ZF_120hpf_JAW_legacy: (Legacy) Oregon State University Tanguay Lab 120 Hour Post-fertilization zebrafish Assay for Jaw Malformation (AID 2283638). Put shortly: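 Wild-type 5D embryos, chorion removed at 4 hpf, dosed singly from 6 hpf; 28C static, sealed, foil-covered, to 120 hpf. Endpoint: jaw defect yes/no (brightfield); mortality excludes scoring.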
A short description of test [18]: Tanguay_ZF_120hpf_OTIC_legacy: (Legacy) Oregon State University Tanguay Lab 120 Hour Post-fertilization zebrafish Assay for Otic Vesicle Malformation (AID 2283639). In short, it runs like this:
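Tropical 5D wild-type zebrafish embryos were exposed statically in sealed, foil-covered plates at 28C until 120 hpf, with 0.64% (vol/vol) DMSO final. Otic vesicle malformation was scored present/absent by brightfield microscopy, with DMSO as baseline.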

The nature of test [19]: Tanguay_ZF_120hpf_PE_legacy: (Legacy) Oregon State University Tanguay Lab 120 Hour Post-fertilization zebrafish Assay for Pericardial Edema (AID 2283640). In short, it runs like this:
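Zebrafish larvae are exposed from early development to 120 hpf at 28C, with 0.64% DMSO final. Each surviving larva receives a yes/no pericardial edema call by brightfield imaging, analysed relative to the DMSO baseline.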

A short description of test [20]: ATG_XTT_Cytotoxicity: Cytotoxicity Assessment in the Attagene TRANS-FACTORIAL HepG2 Assay (AID 2283584). In short, it runs like this:
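24 h chemical exposure of reporter-transfected HepG2; XTT signal loss vs DMSO indicates cytotoxicity.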

Sequence of Cellular tumor antigen p53 (Homo sapiens) (P04637 whole entry, looked up): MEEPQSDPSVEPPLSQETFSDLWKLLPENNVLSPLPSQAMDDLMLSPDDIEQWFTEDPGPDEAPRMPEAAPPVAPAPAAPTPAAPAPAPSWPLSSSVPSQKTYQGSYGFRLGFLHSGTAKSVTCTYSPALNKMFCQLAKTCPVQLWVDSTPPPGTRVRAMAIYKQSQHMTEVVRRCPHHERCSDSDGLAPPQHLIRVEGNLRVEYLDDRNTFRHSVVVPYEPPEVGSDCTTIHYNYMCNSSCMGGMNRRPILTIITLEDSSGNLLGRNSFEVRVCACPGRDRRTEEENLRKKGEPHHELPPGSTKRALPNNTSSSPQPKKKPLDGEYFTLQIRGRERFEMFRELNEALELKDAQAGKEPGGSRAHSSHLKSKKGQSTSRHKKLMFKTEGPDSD

Turning to `Cc1cc(=O)[nH]c(=S)[nH]1`, the outcome in test [1], in test [2], in test [3], in test [4], in test [5] and in test [6] was inactive. Also, the outcome in test [7], in test [8], in [9], in test [10], in [11] and in [12] was inactive. For the same molecule, the outcome in [13], in [14], in test [15], in test [16], in test [17] and in test [18] was inactive. Moreover, the result in test [19] was inactive.

For `COc1ccc(C)cc1N`, the result in test [1], in test [2], in test [3], in [20], in test [5] and in test [7] was inactive. The outcome in test [8], in test [9], in test [11], in [12], in [13] and in test [14] was inactive. In addition, the molecule was called inactive in test [17] and in test [18].

With `CN[C@H]1CC[C@@H](c2ccc(Cl)c(Cl)c2)c2ccc(S(N)(=O)=O)cc21`, the AC50 in [1] is 74.2 µM (active); in [3], 36.9 µM (active); in test [4], 78.4 µM (active); in [5], 87 µM (active); in test [6] it was 71.7 µM (active); in [7], 86.1 µM (active). In addition, the AC50 in test [8] was 61.9 µM (active); in test [9], 82.5 µM (active); in test [10] it was 85.5 µM (active); in test [11], 86.1 µM (active). Moreover, the molecule was classed as inactive in [2], in [12], in test [13], in test [14], in test [16] and in test [17]. For the same molecule, the call in [18] was inactive.

For `CCOC(=O)C(C)(C)Oc1ccc(Cl)cc1`, the molecule was classed as inactive in test [1], in test [2], in test [3], in [4], in test [5] and in test [6]. The outcome in test [7], in test [8], in [9], in [10], in test [11] and in [12] was inactive. Besides, the molecule was classed as inactive in test [13], in test [15] and in test [19]. In test [14], the AC50 is 63.8 µM (active).

Turning to `CCCCCCCCCCCCCCCCCC(=O)O`, the result in test [1], in test [2], in test [3], in test [20], in [12] and in [13] was inactive. Moreover, the outcome in [14], in [15], in [17], in [18] and in test [19] was inactive.

Take `CCCCCCC(=O)OCC`: the outcome in [1], in test [2], in test [3], in test [20], in [5] and in [7] was inactive. The outcome in test [11], in test [12], in test [14], in [15], in [16] and in test [18] was inactive. Moreover, the outcome in test [19] was inactive.

With `FC(F)(F)C(F)(F)C(F)(F)C(F)(F)C(F)(F)C(F)(F)CCI`, the call in test [1], in test [2], in test [3], in test [20], in [5] and in [6] was inactive. Moreover, the outcome in test [7], in [9], in test [12], in [13], in test [14] and in test [15] was inactive. For the same molecule, the call in test [17] and in test [19] was inactive.

With `CC(CO)OC(C)CO` (stereo unspecified) (tested in a mixture with another compound), the result in test [1], in [2], in test [3], in test [20], in [12] and in test [13] was inactive. Moreover, the call in test [14], in test [15], in test [18] and in test [19] was inactive.

In the case of `CCCCCCCCCCCCCO`, the call in [1], in test [2], in [3], in test [20], in test [5] and in test [6] was inactive. Further, the outcome in test [7], in [8], in test [9], in test [10], in test [11] and in test [12] was inactive. Besides, the call in [13], in [14], in test [15], in test [17] and in test [18] was inactive.
